Bioassay records as filed in PubChem BioAssay.
hgDAF12 agonist: activates the H. glycines DAF-12 receptor ligand-binding domain. HEK293 GAL4-hgDAF12 UAS-luciferase reporter, agonist luminescence; normalized to butyrate control. activation, % at 6.8 µM. 370,000 tested, 1.8% active. AID 687014;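 active = activation above a cutoff set at the mean of all screened compounds plus 3 SD, cut at about 10% in these data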;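 note: 0% = DMSO wells and 100% = sodium butyrate wells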
DAX1 inh-1: NR0B1 (DAX1) inhibition; P51843; HEK293 Gal4-DAX1 luciferase reporter, luminescence; inhibition, % at 6.75 µM; 340,000 tested, 0.99% active;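 active = inhibition above the mean over all tested compounds plus 3 SD, cut at about 4.2% in these data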;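 note: 0% = DAX1-transfected cells with DMSO and 100% = empty-vector control cells with DMSO; inhibition shows as a rise in luminescence from relieved DAX1 repression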
hcDAF-12 act: activators of H. contortus DAF-12 nuclear receptor | 370,000 tested, 1.4% active | HEK293 hcDAF-12 lit1-tk-luc reporter, luminescence; 0% DMSO, 100% Δ7-dafachronic acid | activation, % at 6.8 µM;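 active = activation above the mean of all tested compounds plus 3 SD, cut at about 5.5% in these data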;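 note: 100% = response to 3 µM Δ7-dafachronic acid high control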
DAX1 inh-2: DAX1 (NR0B1) inhibition, primary screen | HEK293T StAR-luciferase reporter, SF-1/DAX-1 repression relief | inhibition, % at 6.8 µM | 370,000 tested, 1.1% active | AID 652010;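 active = inhibition above the mean over all tested compounds plus 3 SD, cut at about 3.6% in these data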;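 note: 0% = DAX-1 cells with DMSO and 100% = cells lacking DAX-1 with DMSO; higher inhibition means more luminescence from relief of DAX-1 repression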
ssDAF-12 act: activators of S. stercoralis DAF-12 nuclear receptor; HEK293 ssDAF-12/GRIP1 lit1-tk-luc reporter, luminescence; % of 3 µM dafachronic acid response; activation, % at 6.8 µM; 370,000 tested, 1% active; AID 652126;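 active = activation above the mean over all tested compounds plus 3 SD, cut at about 0.9% in these data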;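 note: 0% = DMSO-only wells and 100% = 3 µM delta7-dafachronic acid wells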
LXRb hcDAF ctr: activates human LXR-beta, counter-screen for hcDAF-12 agonists | shares compounds with hcDAF-12 act | HEK293 Gal4-LXR tk-luc reporter, luminescence, 24 h; normalized: DMSO 0%, positive control 100% | activation, % at 6.8 µM | 3,400 tested, under 10 active | AID 743027;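 active = mean percent activation of the reporter above a cutoff set as the average over tested compounds plus their standard deviation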
Target sequence (P55055 whole entry, looked up, the tested form may be a part): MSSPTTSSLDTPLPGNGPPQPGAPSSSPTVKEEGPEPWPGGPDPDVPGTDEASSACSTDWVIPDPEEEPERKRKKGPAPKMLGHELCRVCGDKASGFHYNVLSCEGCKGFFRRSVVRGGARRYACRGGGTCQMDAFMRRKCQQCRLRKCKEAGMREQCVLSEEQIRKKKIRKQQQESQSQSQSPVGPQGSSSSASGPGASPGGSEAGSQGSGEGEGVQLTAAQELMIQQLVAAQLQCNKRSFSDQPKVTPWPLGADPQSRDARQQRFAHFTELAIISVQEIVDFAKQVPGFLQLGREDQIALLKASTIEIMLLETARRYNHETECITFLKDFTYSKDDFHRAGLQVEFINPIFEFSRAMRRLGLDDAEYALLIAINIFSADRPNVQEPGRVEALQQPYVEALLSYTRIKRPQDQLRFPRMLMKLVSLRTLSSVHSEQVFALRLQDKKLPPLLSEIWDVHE
hcDAF12 ag: confirmation of H. contortus DAF-12 agonists | 3,400 tested, 61% active | HEK293 hcDAF-12 lit1-tk-luc reporter, luminescence; % of Δ7-dafachronic acid response | shares compounds with hcDAF-12 act | activation, % at 6.8 µM | AID 743032;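 active = mean activation across triplicate tests above the threshold derived from the earlier primary screen, cut at about 5.5% in these data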;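 note: 0% = DMSO only wells and 100% = 3 µM Δ7-dafachronic acid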
* hit, by the source's call; x = no result shown. Shown are actives, neighbours in structure and some others; about 4.1% of the full set was active somewhere.

SMILES	hgDAF12 agonist	DAX1 inh-1	hcDAF-12 act	DAX1 inh-2	ssDAF-12 act	LXRb hcDAF ctr	hcDAF12 ag
O=C(N/N=C/c1c[nH]c2ccccc12)c1cccc([N+](=O)[O-])c1	2	0	10*	-1	0	0	6.7*
CCNC(=O)CSc1nnc(CN2CCCCCC2=O)n1-c1ccccn1	-3	0	0	1	-1	x	x
C=CCN1[C@@H](C)COc2cc(N3CCSCC3)ccc2S1(=O)=O	0	x	-2	-1	-2	x	x
Cn1ccc(NC(=O)c2ccc(Cl)cc2)n1	7	0	0	3	-1	x	x
COC(=O)c1cc2c(c3c4cc(F)ccc4n(S(=O)(=O)c4ccc(OC)cc4)c13)C(=O)N(Cc1ccccc1OC)C2	1	x	-1	0	-1	x	x
Cc1ccc2nc(NC(=O)c3cccs3)sc2c1	11*	-2	10*	3	1.1*	2	5.9*
CCOC(=O)c1nc2ccccc2s1	5	3	8.8*	2	1.4*	0	9.3*
CCOC(=O)C1=C(C)Nc2nc(C)nn2C1c1ccc(OCC)c(OC)c1 (stereo not given)	-3	-2	0	0	-1	x	x
Nc1[nH]c(C(=O)c2ccc(Br)cc2)c(-c2ccccc2Cl)c1C(=O)NCCc1c[nH]c2ccccc12	-1	x	0	0	-1	x	x
CC(C)c1ccc(NC(=O)[C@@H]2CCC(=O)N2C2OC(=O)c3ccccc32)cc1 (stereo not given in full)	7	4	7.4*	3	0	0	5
CC(C)Oc1ccc(C(=O)Nc2nc3ccccc3[nH]2)cc1	2	-2	8.7*	1	0	0	-1
O=C(CSC1=NS(=O)(=O)c2cc(Cl)ccc2N1)NCc1ccccc1	1	-1	7.0*	-1	-1	0	-1
Cc1ccc(C(=O)NC(=S)Nc2ccccc2C(F)(F)F)cc1	-1	0	-1	0	-1	x	x
COC(=O)[C@H](C)NC(=O)[C@H](CC(C)C)NC(=O)OC(C)(C)C	-3	x	0	0	-1	x	x
C/C(=N\NC(=O)c1ccccc1NC(=O)c1ccc(Cl)cc1)c1ccncc1	9	-3	11*	3	0	1	5.8*
COc1ccccc1CNC(=O)N(CCc1c(C)[nH]c2ccccc12)Cc1cccs1	1	x	2	-2	-1	x	x
Cc1cc(C)n(CCNC(=O)[C@@H](Cc2ccccc2)NC(=O)[C@H]2O[C@@H](n3ccc(=O)[nH]c3=O)[C@H](O)[C@@H]2O)n1	3	x	1	2	-1	x	x
CC(Nc1nc(-c2ccccc2O)nc2ccccc12)c1ccccc1 (stereo not given)	10	1	4	2	1	x	x
Cn1c(O)c(N=Nc2ccccc2[N+](=O)[O-])c2ccccc21	11*	2	11*	1	2.6*	0	9.0*
Cc1cc(OCc2ccc(C(=O)NN=C3CCCC3)cc2)ccc1Cl	8	0	9.9*	0	0	0	9.4*
COc1ccccc1NC(=O)c1csc2c1CCCC2	4	0	-1	0	0	x	x
Cc1ccccc1CN1CCCCC(NC(=O)c2cc(-c3ccccc3)no2)C1=O (stereo not given)	-1	x	-1	-2	-1	x	x
O=C(c1cc2ccccc2oc1=O)N1CCOCC1	11*	3	6.7*	3	0	1	5.6*
Cc1[nH]n(-c2ccccc2)c(=O)c1N=Nc1ccc(C(=O)O)cc1	-2	1	0	0	-1	x	x
O=C(NCc1cc2ccccc2[nH]1)C1CCC(=O)N(CCCN2CCCC2=O)C1 (stereo not given)	2	2	6.9*	0	0	0	5
SMILES	hgDAF12 agonist	DAX1 inh-1	hcDAF-12 act	DAX1 inh-2	ssDAF-12 act	LXRb hcDAF ctr	hcDAF12 ag
COc1ccc(NC(=O)c2cc3ccccc3o2)cc1	12*	2	7.2*	2	1	1	7.3*
Cc1ccc(CNc2nc3ccccc3s2)s1	6	-2	10*	4.0*	1.0*	1	12*
COc1cc(NC(=O)c2ccccc2)c(C)cc1NC(=O)CSc1nnc(-c2cnccn2)n1-c1ccc(C)cc1	-3	x	-1	-2	-1	x	x
Cc1cc(=O)[nH]c(N/N=C/c2c[nH]c3ccccc23)n1	4	1	7.2*	1	0	0	2
O=c1c(=NNc2ccccc2Cl)c(=O)c2ccccc12	4	3	7.9*	0	0	2	24*
COc1ccc(C(=O)NNC(=O)c2ccncc2)cc1	0	-1	-4	0	-1	x	x
CCCCN(C)CCCNC(=O)Cn1cc2c(n1)-c1c(oc(C(=O)N3CCCC3)c1C)CC2	1	1	-2	0	-1	x	x
CCOC(=O)N1N=C(c2ccc(C)cc2)CC1(O)C(F)(F)F (stereo not given)	11*	-1	8.1*	4.3*	0	1	8.0*
Cc1ccc(-c2cc(=O)c3ccccc3[nH]2)cc1	4	3	1	0	-1	x	x
O=C(O)Cn1c(SCc2ccccc2)nc2ccccc21	-1	1	-1	0	-1	x	x
O[C@H](COc1cc(F)cc(F)c1)CN1CCC(C(O)(c2ccccc2)c2ccccc2)CC1	-2	x	-1	-1	-1	x	x
Cc1cc(O)c(C(=O)/C=C/c2ccccc2)c(=O)o1	2	0	1	0	0	x	x
Cc1cc2c(nc1C)CCCN2S(=O)(=O)c1ccc(F)cc1	0	x	-3	1	-1	x	x
CN(C)C(CNC(=O)CCS(=O)(=O)c1ccccc1)c1ccccc1 (stereo not given)	4	0	8.9*	0	0	0	7.1*
Cc1ccccc1Nc1n[nH]c(C)c1[N+](=O)[O-]	2	-1	9.0*	1	0	0	4
Cc1cc(-c2ccccc2)nc2oc(C(=O)NN)c(N)c12	-1	0	6.6*	-1	1.2*	0	4
c1ccc(-c2nn[nH]n2)cc1	-2	1	1	0	-1	x	x
COc1ccccc1C(=O)N/N=C/c1c[nH]c2ccccc12	6	-1	7.0*	0	1.4*	0	6.3*
Cn1c(CC(=O)Nc2ccccc2)c(Sc2ccccc2)c2ccccc21	2	0	7.5*	0	0	0	3
CCN1CCN(/C=N/c2nc(C)cs2)CC1	8	0	6.8*	2	0	0	2
